Laboratory results as given in paper PMC12820563, “FoxP3 forms a head-to-head dimer in vivo and stabilizes its multimerization on adjacent microsatellites”.
Whole data set: some 16,000 sequences, median “rpm ratio (pull-down/input)” near 0.5, cut for the highest 2% near 5.5. The sample holds the highest values, similar sequences and a random draw of the others, so the mix is not that of the screen.

Molecular target: T1, MBP-FoxP3dN (Mus musculus, UniProt Q99JB6 188-423)
T1 sequence: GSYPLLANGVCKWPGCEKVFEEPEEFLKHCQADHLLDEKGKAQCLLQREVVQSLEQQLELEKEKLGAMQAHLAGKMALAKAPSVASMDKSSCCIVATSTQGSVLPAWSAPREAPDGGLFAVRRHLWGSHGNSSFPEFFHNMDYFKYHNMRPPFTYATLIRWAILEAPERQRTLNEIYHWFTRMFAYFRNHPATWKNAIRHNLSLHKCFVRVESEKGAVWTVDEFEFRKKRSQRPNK
Assay: PD-seq (MBP pull-down with sequencing); 20 mM Tris-HCl pH 7.5, 100 mM NaCl, 1.5 mM MgCl2, 0.4 uM protein, 0.1 uM dsDNA library, 30 min, room temperature, amylose pull-down; high values mean tight binding
Conditions: protein: recombinant; tags: His6-MBP; chain copies: 2; dsDNA, one strand shown
In short: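 E. coli-expressed mouse FoxP3 or FoxP1 fragment, N-terminus removed and tagged with His6-MBP, was used at 0.4 µM against 0.1 µM of a Klenow-filled degenerate double-stranded DNA library. After 30 min at room temperature in Tris pH 7.5 buffer with NaCl and MgCl2, complexes were pulled down on amylose resin and washed three times. Binding is pull-down over input reads-per-million enrichment from pooled replicates of the proteinase K-released, PCR-barcoded, Illumina-sequenced DNA.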

“GATGATTGTTCTCCCAGCTGATGAATTTGACTTTTCGAGTAAACAAATTTTCCTAATCTTTCTGTTCAAGCGCCATCTAC” was tested. Which binding signal did it give?
The binding signal was 0.49 RPM ratio (pull-down/input).

For “GATGATTGTTCTCCCAGCTGATGAATTAAATGCATCGAGTAAACAAATTTTCCTAATCTTTCTGTTCAAGCGCCATCTAC”, which binding signal is on record?
Its binding signal is 2.36 RPM ratio (pull-down/input).

Which binding signal does the source give for “GATGATTGTTCTCCCAGCTGATGAATTGATGCAATCGAGTAAACAAATTTTCCTAATCTTTCTGTTCAAGCGCCATCTAC” here?
Its binding signal is 5.86 RPM ratio (pull-down/input).

With “GATGATTGTTCTCCCAGCTGATGAATTTCGCGCATCGAGTAAACAAATTTTCCTAATCTTTCTGTTCAAGCGCCATCTAC” as the sequence, how does the binding signal read?
Its binding signal is 1.42 RPM ratio (pull-down/input).

For “GATGATTGTTCTCCCAGCTGATGAATTTTACGCGTCGAGTAAACAAATTTTCCTAATCTTTCTGTTCAAGCGCCATCTAC”, which binding signal is on record?
The binding signal was 0.624 RPM ratio (pull-down/input).

How did the binding signal turn out when “GATGATTGTTCTCCCAGCTGATGAATTTTGTTTTTCGAGTAAACAAATTTTCCTAATCTTTCTGTTCAAGCGCCATCTAC” was run?
Its binding signal is 7.43 RPM ratio (pull-down/input).

How did the binding signal turn out when “GATGATTGTTCTCCCAGCTGATGAATTGTGGCGTTCGAGTAAACAAATTTTCCTAATCTTTCTGTTCAAGCGCCATCTAC” was run?
Its binding signal is 2.54 RPM ratio (pull-down/input).

How did the binding signal turn out when “GATGATTGTTCTCCCAGCTGATGAATTCACGGTTTCGAGTAAACAAATTTTCCTAATCTTTCTGTTCAAGCGCCATCTAC” was run?
Its binding signal is 0.47 RPM ratio (pull-down/input).

With “GATGATTGTTCTCCCAGCTGATGAATTTAGCGCCTCGAGTAAACAAATTTTCCTAATCTTTCTGTTCAAGCGCCATCTAC” as the sequence, how does the binding signal read?
Its binding signal is 1.56 RPM ratio (pull-down/input).

“GATGATTGTTCTCCCAGCTGATGAATTTCCGCATTCGAGTAAACAAATTTTCCTAATCTTTCTGTTCAAGCGCCATCTAC” was tested. Which binding signal did it give?
Its binding signal is 6.24 RPM ratio (pull-down/input).

With “GATGATTGTTCTCCCAGCTGATGAATTCTTTTTATCGAGTAAACAAATTTTCCTAATCTTTCTGTTCAAGCGCCATCTAC” as the sequence, how does the binding signal read?
The binding signal was 0.332 RPM ratio (pull-down/input).

How did the binding signal turn out when “GATGATTGTTCTCCCAGCTGATGAATTTTGCTTGTCGAGTAAACAAATTTTCCTAATCTTTCTGTTCAAGCGCCATCTAC” was run?
Its binding signal is 5.89 RPM ratio (pull-down/input).

“GATGATTGTTCTCCCAGCTGATGAATTTACCGGATCGAGTAAACAAATTTTCCTAATCTTTCTGTTCAAGCGCCATCTAC” was tested. Which binding signal did it give?
Its binding signal is 0.251 RPM ratio (pull-down/input).

How did the binding signal turn out when “GATGATTGTTCTCCCAGCTGATGAATTCTTGTCATCGAGTAAACAAATTTTCCTAATCTTTCTGTTCAAGCGCCATCTAC” was run?
Its binding signal is 0.625 RPM ratio (pull-down/input).

Which binding signal does the source give for “GATGATTGTTCTCCCAGCTGATGAATTGTTGAATTCGAGTAAACAAATTTTCCTAATCTTTCTGTTCAAGCGCCATCTAC” here?
Its binding signal is 1 RPM ratio (pull-down/input).

Which binding signal does the source give for “GATGATTGTTCTCCCAGCTGATGAATTCTGCGGCTCGAGTAAACAAATTTTCCTAATCTTTCTGTTCAAGCGCCATCTAC” here?
Its binding signal is 1.01 RPM ratio (pull-down/input).

“GATGATTGTTCTCCCAGCTGATGAATTTTGCAATTCGAGTAAACAAATTTTCCTAATCTTTCTGTTCAAGCGCCATCTAC” was tested. Which binding signal did it give?
Its binding signal is 5.75 RPM ratio (pull-down/input).

With “GATGATTGTTCTCCCAGCTGATGAATTTGTTGGGTCGAGTAAACAAATTTTCCTAATCTTTCTGTTCAAGCGCCATCTAC” as the sequence, how does the binding signal read?
Its binding signal is 7.61 RPM ratio (pull-down/input).

For “GATGATTGTTCTCCCAGCTGATGAATTTGGTTAGTCGAGTAAACAAATTTTCCTAATCTTTCTGTTCAAGCGCCATCTAC”, which binding signal is on record?
The binding signal was 2.03 RPM ratio (pull-down/input).

For “GATGATTGTTCTCCCAGCTGATGAATTATTTGACTCGAGTAAACAAATTTTCCTAATCTTTCTGTTCAAGCGCCATCTAC”, which binding signal is on record?
The binding signal was 0.481 RPM ratio (pull-down/input).

How did the binding signal turn out when “GATGATTGTTCTCCCAGCTGATGAATTATAGCCGTCGAGTAAACAAATTTTCCTAATCTTTCTGTTCAAGCGCCATCTAC” was run?
The binding signal was 0.504 RPM ratio (pull-down/input).

How did the binding signal turn out when “GATGATTGTTCTCCCAGCTGATGAATTCTAAACTTCGAGTAAACAAATTTTCCTAATCTTTCTGTTCAAGCGCCATCTAC” was run?
Its binding signal is 0.381 RPM ratio (pull-down/input).

With “GATGATTGTTCTCCCAGCTGATGAATTCCTCGACTCGAGTAAACAAATTTTCCTAATCTTTCTGTTCAAGCGCCATCTAC” as the sequence, how does the binding signal read?
The binding signal was 0.213 RPM ratio (pull-down/input).

For “GATGATTGTTCTCCCAGCTGATGAATTGTTGTGATCGAGTAAACAAATTTTCCTAATCTTTCTGTTCAAGCGCCATCTAC”, which binding signal is on record?
The binding signal was 6.31 RPM ratio (pull-down/input).

How did the binding signal turn out when “GATGATTGTTCTCCCAGCTGATGAATTAGTCGGATCGAGTAAACAAATTTTCCTAATCTTTCTGTTCAAGCGCCATCTAC” was run?
Its binding signal is 0.297 RPM ratio (pull-down/input).

Which binding signal does the source give for “GATGATTGTTCTCCCAGCTGATGAATTCTGTGTTTCGAGTAAACAAATTTTCCTAATCTTTCTGTTCAAGCGCCATCTAC” here?
Its binding signal is 3.31 RPM ratio (pull-down/input).

How did the binding signal turn out when “GATGATTGTTCTCCCAGCTGATGAATTGTAAAGATCGAGTAAACAAATTTTCCTAATCTTTCTGTTCAAGCGCCATCTAC” was run?
The binding signal was 0.29 RPM ratio (pull-down/input).

Which binding signal does the source give for “GATGATTGTTCTCCCAGCTGATGAATTACTGAGCTCGAGTAAACAAATTTTCCTAATCTTTCTGTTCAAGCGCCATCTAC” here?
Its binding signal is 0.258 RPM ratio (pull-down/input).

How did the binding signal turn out when “GATGATTGTTCTCCCAGCTGATGAATTTAGATTCTCGAGTAAACAAATTTTCCTAATCTTTCTGTTCAAGCGCCATCTAC” was run?
Its binding signal is 0.815 RPM ratio (pull-down/input).

With “GATGATTGTTCTCCCAGCTGATGAATTACTCCACTCGAGTAAACAAATTTTCCTAATCTTTCTGTTCAAGCGCCATCTAC” as the sequence, how does the binding signal read?
Its binding signal is 0.339 RPM ratio (pull-down/input).

“GATGATTGTTCTCCCAGCTGATGAATTCTGTCGCTCGAGTAAACAAATTTTCCTAATCTTTCTGTTCAAGCGCCATCTAC” was tested. Which binding signal did it give?
Its binding signal is 0.926 RPM ratio (pull-down/input).
